ALOX12 inhib: 12-hLO (ALOX12) enzyme inhibition; P18054; purified 12-hLO, xylenol orange hydroperoxide absorbance; Potency, µM (doses to about 57.1 µM), for the others: at the top dose activity change, negative = inhibition, actives largely listed as inhibitors; hit rate 0.12% among 150,000; active means well fitted inhibition curve with a large enough effect; inconclusive means small, poorly fitted or top-dose-only effect; further: potency means the concentration at half of the fitted maximal effect; nearly all actives have a fitted effect of over 55% in size
Target sequence (P18054 whole entry, looked up): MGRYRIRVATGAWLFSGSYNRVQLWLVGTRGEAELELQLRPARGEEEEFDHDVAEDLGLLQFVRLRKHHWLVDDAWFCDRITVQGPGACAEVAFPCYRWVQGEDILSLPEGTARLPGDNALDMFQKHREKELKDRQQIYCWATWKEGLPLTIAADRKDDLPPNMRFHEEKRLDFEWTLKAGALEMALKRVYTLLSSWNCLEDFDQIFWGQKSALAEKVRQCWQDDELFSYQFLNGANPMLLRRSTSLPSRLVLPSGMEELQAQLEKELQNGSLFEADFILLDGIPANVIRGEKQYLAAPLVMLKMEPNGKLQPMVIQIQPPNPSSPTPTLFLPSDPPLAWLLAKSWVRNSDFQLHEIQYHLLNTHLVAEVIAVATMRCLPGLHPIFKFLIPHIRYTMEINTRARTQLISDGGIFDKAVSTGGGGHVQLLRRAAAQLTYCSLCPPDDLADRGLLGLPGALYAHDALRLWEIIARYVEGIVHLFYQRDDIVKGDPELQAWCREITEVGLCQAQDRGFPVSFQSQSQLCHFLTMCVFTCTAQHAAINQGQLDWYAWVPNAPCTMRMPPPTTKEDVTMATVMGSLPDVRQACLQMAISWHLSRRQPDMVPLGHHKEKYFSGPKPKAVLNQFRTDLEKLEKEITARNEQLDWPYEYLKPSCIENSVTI
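Hydroperoxide output read as Fe(III)-xylenol orange absorbance, 573-to-405 nm ratio, after 30 min reaction with 40 uM arachidonic acid. Enzyme: 150 nM purified human 12hLO, 15 min compound preincubation; 25 mM Hepes pH 7.0, room temperature.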
PNC inhibitor: inhibitors of perinucleolar compartment assembly | PC3M PTB-GFP, PNC prevalence imaging, 16 h; stronger effect = lower value | activity change (PNC), negative = inhibition, % at 10 µM | hit rate 3.1% among 140,000 | AID 2417;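 active means readout at or below -70, meaning at least 70% loss of cells showing the perinucleolar compartment, a nuclear body marking cancer cells; inconclusive means readout between -30 and a set limit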;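 further: plate controls were DMSO wells for no effect and camptothecin positive control wells for full effect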
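Read-out is percentage of cells bearing a perinucleolar compartment, from automated 20x imaging of fixed, Hoechst-stained PC3M PTB-GFP cells. Cells were seeded 4 h, then exposed 16 h to compound (23 nl of library stock) in duplicate plates.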
HPGD inh: HPGD (human) dehydrogenase inhibition | P15428 | purified HPGD, NADH fluorescence kinetic, PGE2 substrate | hit rate 4.3% among 150,000 | Potency, µM, inactives show at the highest dose activity change, negative = inhibition, hits mostly inhibitors; further: potency means the concentration at half of the fitted maximal effect
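NADH formation kinetics: reaction with 30 uM PGE2 and 1 mM NAD+ (final), 20 nM enzyme, Tris-HCl pH 8 with Tween 20, after 15 min compound preincubation at room temperature. Fluorescence change, last versus first of five reads.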
LMNA splice mod: changes lamin A minigene splicing in HeLa cells | HeLa LMNA splicing GFP/RFP minigene ratio, 48 h | Potency, µM (doses to about 46.1 µM), inactives show top-dose ratio change, negative = inhibition, most hits filed as inhibitors | hit rate 0.01% among 200,000; active means well fitted inhibition curve with a large enough effect in the signal ratio, with a control signal flat, not every such curve was filed as active; inconclusive means small, poorly fitted or top-dose-only effect, or effect the other way, or a change in a side signal; the % refers to the signal ratio; further: potency means the concentration at half of the fitted maximal effect
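S3 HeLa stable clones carrying a lamin A-EGFP splicing minigene plus DsRed2 were seeded at 600 cells/well in Opti-MEM with 2% FBS, pin-dosed and incubated 48 h at 37°C. Acumen cytometry (488 nm) gave the GFP/RFP total-intensity ratio.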
ALDH1A1 block: inhibitors of human aldehyde dehydrogenase 1A1; Purified ALDH1A1, NADH fluorescence, propionaldehyde substrate; Potency, µM (doses to about 75.3 µM), for the others: top-dose activity, negative = inhibition, usual class: inhibitors; hit rate 7.3% among 220,000; AID 1030;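 further: potency means the concentration at half of the fitted maximal effect; plate controls were no enzyme wells and a reference inhibitor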
* hit, by the source's call; ? = inconclusive; . = not tested or not shown; [ ] = dose if it differs, or a comment. Compounds with a hit are over-represented: about 10% of the library has one in this group of screens. Unless noted, the call rests on the fitted dose curve; in most records, active means well fitted inhibition curve with a large enough effect (not every such curve was filed as active); inconclusive means small, poorly fitted or top-dose-only effect, or another doubt; inactive means no such curve, though single readings can be large or run the other way. Unless noted, on the % scale 0 is the no-effect control and ±100 the full control effect.

SMILES | ALOX12 inhib | PNC inhibitor | HPGD inh | LMNA splice mod | ALDH1A1 block
COc1cc(NC(=O)CSc2nc3nc(C)c(Cc4ccccc4)c(C)n3n2)cc(OC)c1OC | . | . | . | 11%[46 µM] | .
CC(=O)N1CCN(c2csc3ccc(Br)cc3c2=O)CC1 | . | . | . | -24%[46 µM] | .
CCN(CC)c1ccc(/C=C(/C#N)C(=O)NC(C)C)o1 | . | . | . | 11%[46 µM] | 10µM*
CNCc1ccccc1Sc1ccc(O)c(O)c1 | -8% | 5 | 18µM* | ? | 0.56µM*
Cc1ccc(CNC(=O)c2c(-c3ccc(F)cc3F)noc2C)o1 | . | . | . | -6%[46 µM] | .
O=C(/C(N=Nc1cccc(C(F)(F)F)c1)=C(/O)c1cccs1)C(F)(F)F | . | . | . | . | 0%
COc1ccc(Br)cc1C(=O)NC(=S)Nc1ccc(Cl)c(C(=O)O)c1 | . | . | . | . | 18µM*
O=C(CSc1nnc(-c2cnccn2)n1Cc1ccco1)c1ccccc1 | -9% | 7 | 16µM* | 8% | -2%
Cc1ccccc1-n1c(=O)cc(N2CCC3(CC2)OCCO3)[nH]c1=O | 2% | -119* | 4% | -8% | 5%
Nc1ccc(C23CC4CC(CC(CO)(C4)C2)C3)cc1 | -6% | 6 | -9% | ? | 11µM*
COc1cccc(CC(NC(C)=O)C(=O)NC2CCN(c3nnnn3-c3ccccc3)CC2)c1 (stereo unspecified) | 1% | 30 | -6% | 4% | 14µM*
O=[N+]([O-])c1ccc(C2OCCO2)cc1CS(=O)(=O)c1ccccc1 | . | . | . | 9%[46 µM] | -7%
Cc1noc(C)c1C(=O)N1CCC2(CCN(Cc3ccncc3)CC2)CC1 | 8% | . | -8% | . | -14%
Cc1cccc(NC(=O)C(Cc2ccccc2)N2Cc3ccccc3C2=O)c1C (stereo unspecified) | . | . | . | -20%[46 µM] | .
CCCCN(Cc1ccccc1)S(=O)(=O)c1ccc2[nH]c(=O)oc2c1 | -17% | 15 | -10% | ? | 5µM*
Cn1c(=O)n(C)c2cc(C(=O)c3ccccc3)ccc21 | 0% | 8 | -14% | -13% | 7.9µM*
COC(=O)N1C2CC3(C)CC(=O)CC1(C)C3c1ccccc12 (stereo unspecified) | 0%[11.4 µM] | . | -4% | 12%[9.22 µM] | 10%[13.5 µM]
COC(=O)[C@@H]1C[C@H]1[C@@H](NC(=O)c1cnccn1)c1ccccc1 | 2% | . | -4% | . | 3%
O=C(CSc1nc2ccccc2c(=O)n1-c1ccccc1)NCc1ccco1 | -7% | -1 | -25% | ? | 4.5µM*
O=[N+]([O-])c1ccc(NC(=S)NCc2ccncc2)cc1 | . | . | . | 5%[46 µM] | 11µM*
Cc1ccc(CN(Cc2ccccc2)C(=S)Nc2ccccc2C)o1 | . | . | . | . | 3%
O=C(CSc1cccs1)Nc1ccc2ccccc2c1 | 2% | 60 | 28µM* | 4% | ?
COC(=O)C1=NN(N=O)C2(CC(=O)N(c3cc(C)cc(C)c3)C2=O)C1 (stereo unspecified) | -11% | ? | 32µM* | 0% | 8.9µM*
COc1ccc(S(=O)(=O)Oc2cccc(/C=N/N=C3/NC(=O)C(CC(=O)O)S3)c2)cc1 (stereo unspecified) | . | . | . | . | 8.9µM*
O=C(NCc1ccccc1C(F)(F)F)C12CN(Cc3ccccc3)CC1C(c1ccc([N+](=O)[O-])cc1)=NO2 (stereo unspecified) | 0% | -119* | -17% | -6% | 25µM*
SMILES | ALOX12 inhib | PNC inhibitor | HPGD inh | LMNA splice mod | ALDH1A1 block
COc1ccc(NS(=O)(=O)c2cccc(C(=O)O)c2)cc1 | -4% | ? | -14% | 5% | 10%
CN(C)/C=N/C(=S)Nc1ccc(Br)cc1F | ? | 23 | -30% | 5% | 22µM*
COc1ccc(NC(=O)N2CCC(n3c(C)nc4cccnc43)CC2)cc1OC | . | . | . | -1%[46 µM] | .
COc1ccc(S(=O)(=O)Nc2ccc(F)c(F)c2)cc1Cl | -10% | 29 | -18% | ? | ?
CCOC(=O)c1sc(NC(=O)CCN2CCCCCC2)c(C(=O)OCC)c1C | . | . | . | ? | 2.5µM*
CCOC(=O)N1CCC(NC(=O)CCC(=O)c2ccccc2)CC1 | 0% | ? | 1% | -10% | 3%
Cc1ccc(N/C=C2\C(=O)C3(C)CCC2C3(C)C)cc1C (stereo unspecified) | . | . | . | . | 14µM*
O=C(C1COc2ccccc2O1)N1CCN(c2ccc(F)cc2)CC1 (stereo unspecified) | -3% | 28 | -3% | 1% | 1%
O=C(NCc1ccncc1)Nc1ccccc1F | . | . | . | 3%[46 µM] | 10%
O=C(CCNC(=O)Cn1ccc2ccccc2c1=O)NCc1ccc(F)cc1Cl | . | . | . | -4%[46 µM] | ?
CC(C)Cn1c(N)c(C(=O)CCl)c(=O)n(C)c1=O | 1% | ? | -3% | ? | 8.9µM*
Cc1ccc(Cl)cc1NC(=O)c1oc2ccc(S(=O)(=O)N3CCCCC3)cc2c1C | . | . | . | 5%[46 µM] | .
Cc1cccc(-n2ncc3c(N4CC(C)CC(C)C4)ncnc32)c1 (stereo unspecified) | -3% | ? | -30% | -12% | 25µM*
CC(=O)OCCSc1c(-c2ccccc2)c2cc(Cl)ccc2[nH]c1=O | -4% | ? | . | 2% | 14µM*
CCOc1ccc(NC(=O)N2CCN(C(=O)c3nsc4ccccc34)CC2)cc1 | . | . | . | 6%[46 µM] | .
O=C(NC1CC1)c1ccc2c(c1)ncn2C1CCCC1 | 1% | ? | 14µM* | 8%[0.0737 µM] | ?
CCn1nc([N+](=O)[O-])c(C(C#N)c2nc3cc(C(F)(F)F)ccc3s2)c(Cl)c1=O (stereo unspecified) | -23% | -7 | ? | ? | 0.4µM*
O=c1c(F)cn(C2CCCO2)c(=O)n1Cc1ccc(Cl)cc1 (stereo unspecified) | . | . | . | ? | -6%
COc1ccc(N=C2NC(=O)/C(=C\C=C\c3ccco3)S2)cc1 | . | . | . | -14%[9.22 µM] | 11µM*
CC1(C)NC(=O)N(CCOCCOc2cccc(Oc3ccccc3)c2)C1=O | -2% | -1 | -1% | ? | -9%
COc1cccc(-c2cc(C(=O)N3CCN(C(c4ccccc4)c4ccccc4)CC3)no2)c1 | 0% | ? | -20% | ? | ?
N#CCCN(C(=O)COc1ccc(F)cc1Br)c1ccccc1F | . | . | . | ? | 18µM*
Cc1ccc(S(=O)(=O)N(C)Cc2ccc(C(=O)N/N=C3\CCCC(=O)C3)cc2)cc1 | -4% | 31 | -17% | ? | ?
COc1ccc(N2CC(NC(=O)C3CCCC3)CC2=O)cc1OC (stereo unspecified) | . | . | . | -5%[46 µM] | .
Cc1ccc(N2CC(NC(=O)Cc3cccs3)CC2=O)cc1C (stereo unspecified) | . | . | . | 22%[46 µM] | .
COc1cc(OC)cc(C(=O)Nc2ccc(S(=O)(=O)N3CCCCC3c3cccnc3)cc2)c1 (stereo unspecified) | . | . | . | 15%[46 µM] | .
CC1CCN(c2ncnc3c2cnn3-c2ccc(F)cc2)CC1 | . | . | . | -5%[46 µM] | .
